HSP90 refold inh: blocks HSP90-mediated luciferase refolding in reticulocyte lysate. Rabbit reticulocyte lysate, luciferase refolding luminescence, 3 h. inhibition, % at 5.6 µM. 290,000 tested, 0.91% active;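 active = inhibition above the screen-wide mean plus 3 SD, computed separately per campaign, cut at about 16% in these data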;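 also: inhibitors lower the luminescence because luciferase stays unfolded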
SENP8 block-1: blocks the human protease SENP8; purified SENP8, Z-RLRGG-aminoluciferin cleavage, luminescence; inhibition, % at 10 µM; 330,000 tested, 1.2% active; in the data active = inhibition above about 50%
Target sequence (Q96LD8 whole entry, looked up): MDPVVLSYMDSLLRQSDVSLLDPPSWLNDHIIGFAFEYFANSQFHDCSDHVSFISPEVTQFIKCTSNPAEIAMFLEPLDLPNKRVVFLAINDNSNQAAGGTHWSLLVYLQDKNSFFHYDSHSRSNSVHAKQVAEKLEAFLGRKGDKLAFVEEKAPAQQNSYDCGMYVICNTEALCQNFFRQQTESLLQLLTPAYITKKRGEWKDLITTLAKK
SENP7 inh: SENP7 protease inhibition; inhibition, % at 5 µM; Q9BQF6; recombinant SENP7, Z-RLRGG-aminoluciferin luminescence, 40 min; AID 434973; 330,000 tested, 1.5% active;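 active = inhibition above about 50% at the single test dose, limit read from the data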
Target sequence (Q9BQF6 706-1050 limits assumed): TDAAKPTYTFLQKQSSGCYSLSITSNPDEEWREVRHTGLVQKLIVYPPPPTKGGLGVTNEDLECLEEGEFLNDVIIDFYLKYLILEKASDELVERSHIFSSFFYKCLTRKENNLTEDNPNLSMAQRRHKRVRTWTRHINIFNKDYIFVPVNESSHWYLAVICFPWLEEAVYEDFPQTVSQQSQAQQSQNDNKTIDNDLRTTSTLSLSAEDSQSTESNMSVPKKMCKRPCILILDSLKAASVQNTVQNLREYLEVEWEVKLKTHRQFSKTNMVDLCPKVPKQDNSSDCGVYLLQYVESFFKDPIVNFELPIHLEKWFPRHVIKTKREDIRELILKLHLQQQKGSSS
SENP6 inh: blocks the human protease SENP6 | Q9GZR1 | Recombinant SENP6 catalytic domain, aminoluciferin luminescence | inhibition, % at 10 µM | 330,000 tested, 1.8% active | AID 2599;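 active = inhibition above about 50% at the single tested dose, limit read from the data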
SENP8 block-2: inhibitors of human SENP8 protease; Q96LD8; recombinant SENP8, Nedd8 substrate fluorescence; inhibition, % at 20 µM; 360,000 tested, 0.64% active; in the data active = inhibition mostly above about 40%, no sharp cut-off; inactive = mostly below about 27%
HSP90 confirm: HSP90 inhibition, confirmation assay | shares compounds with HSP90 refold inh | rabbit reticulocyte lysate, luciferase refolding luminescence, 3 h | inhibition, % at 5.9 µM | 2,300 tested, 64% active; in the data active = inhibition above about 18%
luciferase ctr: counter-screen for HSP90 inhibitors: inhibitors of firefly luciferase; shares compounds with HSP90 refold inh; inhibition, % at 5.9 µM; purified native firefly luciferase, luminescence; 2,300 tested, 48% active;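 active = inhibition above the mean inhibition of all tested sample wells plus 3 SD, cut at about 10% in these data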
SENP8 conf: human SENP8 inhibition, confirmed | shares compounds with SENP7 inh | Recombinant SENP8, Z-RLRGG-aminoluciferin luminescence, 60 min | inhibition, % at 12.5 µM | 6,200 tested, 40% active | AID 488912;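 active = mean inhibition across replicates above about 50%, limit read from the data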
SENP6 confirm: confirmation of human SENP6 protease inhibitors. shares compounds with SENP7 inh. 6,200 tested, 58% active. AID 488915. inhibition, % at 12.5 µM. recombinant SENP6, Z-RLRGG-aminoluciferin luminescence
SENP7 conf: confirmation of human SENP7 protease inhibitors. shares compounds with SENP7 inh. recombinant SENP7, Z-RLRGG-aminoluciferin luminescence, 40 min. inhibition, % at 12.5 µM. 6,200 tested, 69% active. AID 488917
Casp3 SENP sel: inhibits human caspase-3 in SENP selectivity test. shares compounds with SENP7 inh. purified caspase-3, Z-DEVD-aminoluciferin luminescence, 60 min. inhibition, % at 12.5 µM. 6,200 tested, 60% active. AID 488918;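 active = mean inhibition above about 50%, limit read from the data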
Luc interf: luminescence interference (SENP counter-screen) | shares compounds with SENP7 inh | inhibition, % at 12.5 µM | 6,200 tested, 39% active | Pre-incubated SENP8/Z-RLRGG-aminoluciferin, luciferase luminescence interference;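 active = mean inhibition above about 50% when retested at one dose, limit read from the data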
Of the large screens only hits and unclear results are named; the others gave an inactive call (follow-up assays come after a bar, where shown). Compounds with a hit are over-represented: about 2.8% of the library has one in this group of screens.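 The calls were made as follows, unless noted: active = mean inhibition above about 50% in the one-dose retest (limit read from the data); inactive = the rest.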

CCOC(=O)C1(CCc2ccccc2)CCN(Cc2csc(C(C)=O)c2)CC1	none
COc1ccccc1N=Cc1c(O)n(C)c(=O)n(C)c1=O	SENP7 inh 56, SENP6 inh 63 | SENP8 conf inactive | SENP6 confirm inactive | SENP7 conf 73 | Casp3 SENP sel inactive | Luc interf 59
COCCNC(=O)c1c(NC(=O)c2ccc(Br)o2)n(Cc2ccccc2)c2nc3ccccc3nc12	SENP8 block-1 82, SENP6 inh 83 | SENP8 conf inactive | SENP6 confirm inactive | SENP7 conf inactive | Casp3 SENP sel inactive | Luc interf inactive
CCCNC1=C(C)C(=O)C2=C(C1=O)C(COC(N)=O)[C@]1(OC)C3NC3CN21 (stereo partly drawn)	SENP6 inh 66 | SENP8 conf inactive | SENP6 confirm inactive | SENP7 conf inactive | Casp3 SENP sel inactive | Luc interf inactive
CN(C(=O)Oc1ccc(C(=O)c2ccc(Cl)cc2)cc1)c1ccccc1	none
O=C(N/N=C/c1c(O)n(C2CC2)c(=S)[nH]c1=O)c1ccccc1O	SENP8 block-1 82.9, SENP7 inh 82.6, SENP6 inh 81.5 | SENP8 conf 88.4 | SENP6 confirm 85.5 | SENP7 conf 94.6 | Casp3 SENP sel 87.4 | Luc interf inactive
COc1ccccc1-n1c(-c2cccs2)nc2ccccc2c1=O	HSP90 refold inh 17.3 | HSP90 confirm inactive | luciferase ctr inactive
CC(C)CNC(=O)c1c(N)n(Cc2ccc3c(c2)OCO3)c2nc3ccccc3nc12	SENP8 block-1 90.9, SENP7 inh 73.2, SENP6 inh 91.3 | SENP8 conf inactive | SENP6 confirm inactive | SENP7 conf inactive | Casp3 SENP sel inactive | Luc interf inactive
COCCCNC(=O)c1c(N)n(Cc2ccco2)c2nc3ccccc3nc12	none
CC(C)CNC(=O)c1c(N)n(Cc2ccco2)c2nc3ccccc3nc12	none
CCCNC(=O)c1c(N)n(Cc2ccco2)c2nc3ccccc3nc12	none (no result: SENP8 block-2)
COCCCn1c(N)c(C(=O)OCCOC)c2nc3ccccc3nc21	HSP90 refold inh 22.1, SENP8 block-1 59.9, SENP7 inh 57.2, SENP6 inh 58.3 | HSP90 confirm inactive | luciferase ctr inactive | SENP8 conf inactive | SENP6 confirm inactive | SENP7 conf inactive | Casp3 SENP sel inactive | Luc interf inactive
CCOP(=O)(OCC)C(Cc1ccccc1)NC(C)=O (stereo not drawn)	none
COc1cc2c(ccc3c4cc(OC)c(OC)cc4c[n+](C)c23)cc1O	none (no result: HSP90 refold inh, SENP8 block-1, SENP7 inh, SENP6 inh)
Cc1ccc(NC(=O)c2snnc2C)cc1Cl	SENP7 inh 60.2, SENP6 inh 64.8 | SENP8 conf inactive | SENP6 confirm inactive | SENP7 conf 82.8 | Casp3 SENP sel 63.5 | Luc interf 61.3
Cc1ccc(NC(=O)N2CC2)cc1NC(=O)N1CC1	none (no result: HSP90 refold inh, SENP8 block-1, SENP7 inh, SENP6 inh)
CCOC(=O)c1c(NS(=O)(=O)c2ccccc2)n(CCCOC)c2nc3ccccc3nc12	HSP90 refold inh 22.2, SENP8 block-1 91.4, SENP7 inh 95.3, SENP6 inh 95.4 | HSP90 confirm inactive | luciferase ctr inactive | SENP8 conf inactive | SENP6 confirm 58.3 | SENP7 conf inactive | Casp3 SENP sel inactive | Luc interf inactive
CN1CC=C(/C=C/c2ccc(-c3ccccc3)cc2)CC1	SENP8 block-1 75.6, SENP7 inh 81.5, SENP6 inh 85.9 (no result: SENP8 block-2) | SENP8 conf 71.6 | SENP6 confirm 87.6 | SENP7 conf 97.3 | Casp3 SENP sel 87.7 | Luc interf 71.7
CC(C)(C)c1ccc(O)c(N=Cc2c(O)ccc3ccccc23)c1	HSP90 refold inh 29.8 | HSP90 confirm 30.2 | luciferase ctr inactive
CN1C(=O)C(=Cc2ccccc2OCc2ccc(Cl)cc2)C(=O)N(C)C1=O	SENP7 inh 64, SENP6 inh 75 | SENP8 conf inactive | SENP6 confirm 57 | SENP7 conf 76 | Casp3 SENP sel 52 | Luc interf 70
Nc1c2c(nc3sc4c(c13)CCCC4)CCCCC2	SENP8 block-1 69.3, SENP7 inh 71.7, SENP6 inh 81.0 | SENP8 conf inactive | SENP6 confirm inactive | SENP7 conf inactive | Casp3 SENP sel 50.1 | Luc interf inactive
Cc1nc2c(=O)n(C)c(=O)nc-2n(C)n1	HSP90 refold inh 77.8, SENP8 block-1 96.4, SENP7 inh 96.0, SENP6 inh 86.9, SENP8 block-2 131.7 | HSP90 confirm 79.9 | luciferase ctr 83.5
CCCCNC(=O)c1c(N)n(CCCOC)c2nc3ccccc3nc12	SENP8 block-1 86, SENP6 inh 89 | SENP8 conf inactive | SENP6 confirm inactive | SENP7 conf inactive | Casp3 SENP sel inactive | Luc interf inactive
COCCCNC(=O)c1c(NC(=O)c2ccco2)n(Cc2ccccc2)c2nc3ccccc3nc12	none
CN1CCN(c2cccc3c2C(=O)c2ccccc2C3=O)CC1	HSP90 refold inh 19.0 (no result: SENP8 block-1, SENP7 inh, SENP6 inh) | HSP90 confirm 20.2 | luciferase ctr inactive
CNC(=O)Oc1ccc(-c2cn3cc(C)ccc3n2)cc1	HSP90 refold inh 55.7, SENP8 block-1 66.6, SENP7 inh 79.3, SENP6 inh 81.0 | HSP90 confirm 67.9 | luciferase ctr 51.7
COCCNC(=O)c1c(N)n(CCC(C)C)c2nc3ccccc3nc12	SENP8 block-1 81, SENP6 inh 86 | SENP8 conf inactive | SENP6 confirm inactive | SENP7 conf inactive | Casp3 SENP sel inactive | Luc interf inactive
CCC1(c2ccc(-c3ccccc3)cc2)C(=O)NC(=O)NC1=O	none
CC/C(=N\N1CCN(C)CC1)c1c(O)[nH]c(=O)[nH]c1=O	none
CCCCn1c(O)c(C(C)=NCCc2c[nH]c3ccccc23)c(=O)[nH]c1=O	none
CCOP(=S)(NN(Cc1ccccc1)C(=O)c1ccccc1)OCC	HSP90 refold inh 42.3 | HSP90 confirm inactive | luciferase ctr inactive
CC(C)CCn1c(N)c(C(=O)NCc2cccs2)c2nc3ccccc3nc21	SENP8 block-1 87, SENP7 inh 51, SENP6 inh 80 | SENP8 conf inactive | SENP6 confirm inactive | SENP7 conf inactive | Casp3 SENP sel inactive | Luc interf inactive
CNC(=O)Oc1cccc2ccccc12	none
COc1ccc(C(=O)N2CCOCC2)cc1S(=O)(=O)N1CCC(C)CC1	none
O=S1(=O)CC2(N3CCOCC3)CCCCC21 (stereo not drawn)	none

Source: PubChem
